According to PubChem BioAssay AID1159580 (chemical genetic matrix, 2015):
Out of some 5,500 compounds screened, about 2,000 (36%) were called active. About 18% were inconclusive and are not listed. Cut-off read from the data, not from the text of the source: active = normalized growth mostly below about 0.91 (no sharp cut-off); inconclusive = no clear call, values can overlap the other calls; inactive = mostly above about 0.92. This is one part of the list.

Experiment: chemical genetic growth profiling, strain panel (AID 1159580);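 note: tested at 20 µM; growth read once vehicle control cultures reached saturation at 30 °C; 1 = growth at the plate median or of vehicle wells; lower values mean less growth of the strain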
Settings: growth OD

Measured: normalized growth

CC(=O)O[C@H]1C[C@H](O[C@H]2[C@@H](O)C[C@H](O[C@H]3[C@@H](O)C[C@H](O[C@H]4CC[C@@]5(C)C(CCC6C5C[C@@H](O)[C@]5(C)[C@@H](C7=CC(=O)OC7)CC[C@]65O)C4)O[C@@H]3C)O[C@@H]2C)O[C@H](C)[C@H]1O[C@@H]1O[C@H](CO)[C@@H](O)[C@H](O)[C@H]1O (stereo not given in full)
inactive: S. cerevisiae deletion strains, locus YJR075W, strain HOC1, hits give low values 1.02 | S. cerevisiae deletion strains, locus YKL009W, strain mrt4, hits give low values 1 | S. cerevisiae deletion strains, locus YKL068W, hits give low values 1 | S. cerevisiae deletion strains, locus YKL085W, strain MDH1 (second series), hits give low values 1 | S. cerevisiae deletion strains, locus YKL085W, strain MDH1, hits give low values 1 | S. cerevisiae deletion strains, locus YKL160W, strain elf1, hits give low values 1.01 | S. cerevisiae deletion strains, locus YKL190W, strain CNB1, hits give low values 1.01 | S. cerevisiae deletion strains, locus YKR001C, strain vps1, hits give low values 1.01 | S. cerevisiae deletion strains, locus YKR026C, strain gcn3, hits give low values 0.982 | S. cerevisiae deletion strains, locus YKR091W, strain srl3, hits give low values 1 | S. cerevisiae deletion strains, locus YLL001W, strain dnm1, hits give low values 1 | S. cerevisiae deletion strains, locus YLL026W, hits give low values 0.999 | S. cerevisiae deletion strains, locus YLL041C, strain sdh2, hits give low values 1 | S. cerevisiae deletion strains, locus YLR027C, strain aat2, hits give low values 1 | S. cerevisiae deletion strains, locus YLR039C, strain RIC1, hits give low values 1.05 | S. cerevisiae deletion strains, locus YLR058C, strain SHM2, hits give low values 1.02 | S. cerevisiae deletion strains, locus YLR102C, strain apc9, hits give low values 0.978 | S. cerevisiae deletion strains, locus YLR113W, strain HOG1, hits give low values 0.977 | S. cerevisiae deletion strains, locus YLR221C, strain rsa3, hits give low values 1 | S. cerevisiae deletion strains, locus YLR258W, strain gsy2, hits give low values 0.994 | S. cerevisiae deletion strains, locus YLR262C, strain YPT6 (second series), hits give low values 0.999 | S. cerevisiae deletion strains, locus YLR262C, strain YPT6, hits give low values 1.04 | S. cerevisiae deletion strains, locus YLR268W, strain sec22, hits give low values 1 | S. cerevisiae deletion strains, locus YLR320W, strain mms22, hits give low values 0.999 | S. cerevisiae deletion strains, locus YLR330W, strain CHS5, hits give low values 1.01 | S. cerevisiae deletion strains, locus YLR342W, strain FKS1 (second series), hits give low values 1.02 | S. cerevisiae deletion strains, locus YLR342W, strain FKS1, hits give low values 1 | S. cerevisiae deletion strains, locus YLR357W, strain rsc2, hits give low values 0.993 | S. cerevisiae deletion strains, locus YLR370C, strain arc18, hits give low values 0.994 | S. cerevisiae deletion strains, locus YLR371W, strain rom2, hits give low values 0.975 | S. cerevisiae deletion strains, locus YLR384C, strain iki3, hits give low values 0.988 | S. cerevisiae deletion strains, locus YLR418C, strain cdc73, hits give low values 1.05 | S. cerevisiae deletion strains, locus YML016C, strain PPZ1, hits give low values 1.01 | S. cerevisiae deletion strains, locus YML032C, strain rad52, hits give low values 0.991 | S. cerevisiae deletion strains, locus YML120C, strain ndi1, hits give low values 0.992 | S. cerevisiae deletion strains, locus YML124C, strain tub3, hits give low values 0.992 | S. cerevisiae deletion strains, locus YMR058W, strain fet3, hits give low values 1 | S. cerevisiae deletion strains, locus YMR078C, strain ctf18, hits give low values 0.984 | S. cerevisiae deletion strains, locus YMR125W, strain sto1, hits give low values 0.979 | S. cerevisiae deletion strains, locus YMR129W, hits give low values 0.991 | S. cerevisiae deletion strains, locus YMR205C, strain PFK2, hits give low values 0.974 | S. cerevisiae deletion strains, locus YMR223W, strain ubp8, hits give low values 0.997 | S. cerevisiae deletion strains, locus YMR231W, strain pep5, hits give low values 0.989 | S. cerevisiae deletion strains, locus YMR263W, strain SAP30, hits give low values 1.01 | S. cerevisiae deletion strains, locus YMR307W, strain GAS1, hits give low values 1.07 | S. cerevisiae deletion strains, locus YNL067W, strain RPL9B, hits give low values 1 | S. cerevisiae deletion strains, locus YNL071W, strain lat1, hits give low values 0.999 | S. cerevisiae deletion strains, locus YNL183C, strain NPR1, hits give low values 0.922 | S. cerevisiae deletion strains, locus YNL209W, strain ssb2, hits give low values 0.999 | S. cerevisiae deletion strains, locus YNL233W, strain BNI4, hits give low values 1.01 | S. cerevisiae deletion strains, locus YNL248C, strain rpa49, hits give low values 0.998 | S. cerevisiae deletion strains, locus YNL250W, strain rad50, hits give low values 1.01 | S. cerevisiae deletion strains, locus YNL271C, strain bni1, hits give low values 1.01 | S. cerevisiae deletion strains, locus YNL298W, strain CLA4, hits give low values 1 | S. cerevisiae deletion strains, locus YNL307C, strain MCK1, hits give low values 0.991 | S. cerevisiae deletion strains, locus YNL322C, strain KRE1 (second series), hits give low values 0.993 | S. cerevisiae deletion strains, locus YNL322C, strain KRE1, hits give low values 1.01 | S. cerevisiae deletion strains, locus YNR049C, strain mso1, hits give low values 0.992 | S. cerevisiae deletion strains, locus YNR052C, strain pop2, hits give low values 0.994 | S. cerevisiae deletion strains, locus YOL006C, strain TOP1, hits give low values 1.03 | S. cerevisiae deletion strains, locus YOL012C, strain htz1 0.846 | S. cerevisiae deletion strains, locus YOL147C, strain pex11, hits give low values 0.988 | S. cerevisiae deletion strains, locus YOR001W, strain rrp6, hits give low values 1.01 | S. cerevisiae deletion strains, locus YOR061W, strain CKA2, hits give low values 1.01 | S. cerevisiae deletion strains, locus YOR069W, strain VPS5, hits give low values 1.01 | S. cerevisiae deletion strains, locus YOR070C, strain gyp1, hits give low values 0.999 | S. cerevisiae deletion strains, locus YOR080W, strain dia2, hits give low values 0.999 | S. cerevisiae deletion strains, locus YOR083W, strain WHI5, hits give low values 1 | S. cerevisiae deletion strains, locus YOR106W, strain vam3, hits give low values 1.01 | S. cerevisiae deletion strains, locus YOR136W, strain idh2, hits give low values 1 | S. cerevisiae deletion strains, locus YOR144C, strain elg1, hits give low values 1 | S. cerevisiae deletion strains, locus YOR184W, strain ser1, hits give low values 1.02 | S. cerevisiae deletion strains, locus YOR231W, strain MKK1, hits give low values 0.983 | S. cerevisiae deletion strains, locus YOR265W, strain rbl2, hits give low values 1 | S. cerevisiae deletion strains, locus YOR270C, strain vph1, hits give low values 0.946 | S. cerevisiae deletion strains, locus YOR290C, strain snf2, hits give low values 1.02 | S. cerevisiae deletion strains, locus YOR316C, strain cot1, hits give low values 0.982 | S. cerevisiae deletion strains, locus YPL051W, strain arl3, hits give low values 1 | S. cerevisiae deletion strains, locus YPL055C, strain LGE1, hits give low values 0.997 | S. cerevisiae deletion strains, locus YPL078C, strain atp4, hits give low values 1.02 | S. cerevisiae deletion strains, locus YPL106C, strain sse1, hits give low values 1 | S. cerevisiae deletion strains, locus YPL240C, strain hsp82, hits give low values 0.999 | S. cerevisiae deletion strains, locus YPL241C, strain CIN2, hits give low values 1.01 | S. cerevisiae deletion strains, locus YPL256C, strain CLN2, hits give low values 0.994 | S. cerevisiae deletion strains, locus YPR119W, strain clb2, hits give low values 0.981 | S. cerevisiae deletion strains, locus YPR141C, strain kar3, hits give low values 1.01 | S. cerevisiae deletion strains, locus YPR163C, strain tif3, hits give low values 0.99 | S. cerevisiae deletion strains, locus YPR167C, strain met16, hits give low values 1.01 | S. cerevisiae deletion strains, strain wtn01, hits give low values 1.01 | S. cerevisiae strains, strain wild type, hits give low values 1.01
